Reference: PubChem BioAssay (NCATS)
Records with an inconclusive call do not appear. A call without a number means that no potency is given here. Unmarked numbers belong to inactive results. The source made the active and inactive calls. Calls follow the shape of the dose curve; as a rule, active = well fitted inhibition curve with a large enough effect; inconclusive = small, poorly fitted or top-dose-only effect; inactive = no such curve, though single readings can be large or run the other way.

What was measured:
[1] = tested on: Zika virus NS2B-NS3 protease (unlinked complex); assay: Primary screen GU Rhodamine qHTS for Zika virus inhibitors: Unlinked NS2B-NS3 protease assay (AID 1347159); also: nearly all actives have a fitted effect of over 60% in size
Procedure, shortened: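 Percent inhibition came from the 15-min rise in Rhodamine110 fluorescence (1.5 microM substrate, ~15% conversion), normalized to no-inhibitor and no-enzyme wells and Hill-fitted. Unlinked protease, 25 nM, pH 8.0 Tris buffer; compounds up to 114 microM, 15-min preincubation.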

[2] = tested on: Zika virus NS2B-NS3 protease (linked construct); assay: Primary screen NINDS Rhodamine qHTS for Zika virus inhibitors (AID 1347160); also: nearly all actives have a fitted effect of over 55% in size
Procedure, shortened: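 Rhodamine110-peptide cleavage (1.5 µM substrate) by 25 nM linked NS2B-NS3 enzyme at pH 8.0 (Tris, Tween 20), after 15 min RT preincubation with compounds; 15-min fluorescence change normalized to controls and Hill-fitted.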
Potency is read from the fitted curve at half-maximal effect.

| SMILES | Potency [1] | Potency [2] | activity change, negative = inhibition [1] |
| --- | --- | --- | --- |
| CCC(C)/C=C(C)/C=C/C1=CC2=C(Cl)C(=O)C(C)(O)C(=O)C2(O)C(OC)O1 (stereo not drawn) | 15.8 µM (active) | 10 µM (active) | – |
| COc1cc(O)cc2c1C(=O)OC(C)C2 (stereo not drawn) | inactive | inactive | – |
| CC(=O)NCC1CN(c2ccc(-c3ccc(CNCc4cn[nH]n4)cc3)c(F)c2)C(=O)O1 (stereo not drawn) | inactive | inactive | – |
| CC1(C)Oc2ncnc(N)c2N=C1c1ccc(C2CCC(CC(=O)O)CC2)cc1 (stereo not drawn) | inactive | inactive | – |
| COc1ccc(-n2[nH]c3c(cnc4ccccc43)c2=O)cc1 | inactive | inactive | – |
| CCN(CCN(C)C)C(=O)CNCc1cc(C(N)=O)ccn1 | inactive | inactive | – |
| COCCN1CCC(C(=O)NO)(S(=O)(=O)c2ccc(Oc3ccc(OC(F)(F)F)cc3)cc2)CC1 | inactive | inactive | – |
| CC(C)[C@@](O)(c1ccc2cc(OC(F)F)c(OC(F)F)cc2c1)c1cn[nH]n1 | inactive | inactive | – |
| CC1(C)CCC2(C(=O)O)C(O)CC3(C)C(=CCC4C5(C)CCC(OC6OC(CO)C(O)C(O)C6OC6OC(CO)C(O)C(O)C6OC6OCC(O)(CO)C6O)C(C)(C)C5CCC43C)C2C1 (stereo not drawn) | inactive | inactive | – |
| CCCC(C(=O)O)c1c(C)nc2ccc(Cl)cc2c1-c1ccccc1 (stereo not drawn) | 31.6 µM (active) | 14.1 µM (active) | – |
| Nc1ccc(-n2nc(C(F)(F)F)cc2C(F)(F)F)cc1 | inactive | inactive | – |
| COc1c(C)c(OCC=C(C)C)cc2c1CNC2=O | inactive | inactive | – |
| C=CC1(C)CC2CCC3C(C)(C(=O)O)CCCC3(C)C2=CC1=O (stereo not drawn) | inactive | inactive | – |
| C/C=C/C=C/C(O)=C1/C(=O)[C@]2(C)C3/C(=C(O)/C=C/C=C/C)C(=O)C4(C)C1[C@]1(C)O[C@@]4(O)[C@@]3(C)O[C@@]12O | inactive | inactive | – |
| CS(=O)(=O)c1ccccc1N1CCN(c2nc3c(c(=O)[nH]2)CSCC3)CC1 | inactive | inactive | – |
| C=C1CC2C3(C)C=CC(=O)OC(C)(C)C3CC(OC(C)=O)C2(C)C2C(=O)OC(C)C(=O)C12C (stereo not drawn) | inactive | inactive | – |
| O=C(OC1C=C(CO)C2C(OC3OC(CO)C(O)C(O)C3O)OC=CC12O)c1ccc(O)cc1 (stereo not drawn) | inactive | inactive | – |

| SMILES | Potency [1] | Potency [2] | activity change, negative = inhibition [1] |
| --- | --- | --- | --- |
| CC(=O)O[C@H]1C[C@@H](O)C(C)(C)C2C[C@@H](OC(C)=O)[C@]3(C)C(CC[C@@]4(C)[C@H](c5ccoc5)OC(=O)[C@H]5O[C@]543)[C@]21C (stereo partly drawn) | inactive | inactive | – |
| C/C=C(/C)C(=O)OC1C(OC(C)=O)C23C(O)OC4(CCC5C6(C)CCC(OC7OC(C(=O)O)C(O)C(OC8OC(CO)C(O)C(O)C8OC8OC(C)C(O)C(O)C8OC8OCC(O)C(O)C8O)C7OC7OC(CO)C(O)C(O)C7O)C(C)(C)C6CCC5(C)C4(C)CC2OC(C)=O)C3CC1(C)C (stereo not drawn) | – | inactive | -1.79% [at 19.1 µM] |
| CC1=C2C(=O)C=C(CO[C@@H]3O[C@H](CO)[C@@H](O)[C@H](O)[C@H]3O)[C@@H]2[C@H]2OC(=O)[C@H](C)[C@@H]2[C@@H](O)C1 | inactive | inactive | – |
| CN1CCc2cc(Cl)c(O)cc2[C@@H](c2cccc3c2OCC3)C1 | inactive | inactive | – |
| CC1=C2C[C@@]3(C)C(CCC[C@@H]3C)C(O)C2(O)OC1=O (stereo partly drawn) | inactive | inactive | – |
| CCC(C)/C=C(C)/C=C/C(=O)C1CCC(O)C(C)(O)C1=O (stereo not drawn) | 17.8 µM (active) | 25.1 µM (active) | – |
| O=C(NCCN1CCCC1)c1cc(-c2ccc(CN3CCOCC3)cc2)nc2ccc(F)cc12 | inactive | inactive | – |
| COC(=O)c1ccc(OC)cc1O[C@@H]1O[C@H](CO[C@@H]2OC[C@@H](O)[C@H](O)[C@H]2O)[C@@H](O)[C@H](O)[C@H]1O | inactive | inactive | – |
| C=C(CCO[C@@H]1O[C@H](CO)[C@@H](O)[C@H](O)[C@H]1O)C(=O)O | inactive | inactive | – |
| CCNC(=O)C1CC(F)(c2ccc(CN3CCCC3)c(F)c2)C1 (stereo not drawn) | inactive | inactive | – |
| COc1ccc(C2(O)c3ccccc3NC(=O)C2OC)cc1 (stereo not drawn) | inactive | inactive | – |
| C=C[C@@](C)(CCC=C(C)C)O[C@@H]1O[C@H](CO[C@@H]2OC[C@H](O)[C@H](O)[C@H]2O)[C@@H](O)[C@H](O)[C@H]1O | inactive | inactive | – |
| C/C(=C\CCC(C)C1CC(O)C2(C)C3CCC4C(C)(C)C(OC5OCC(O)C(O)C5O)CCC45CC35CC(O)C12C)C(=O)O (stereo not drawn) | inactive | inactive | – |
| C[C@]1(OC(=O)/C=C/c2ccccc2)C[C@@H](O)[C@]2(O)C=CO[C@@H](O[C@@H]3O[C@H](CO)[C@@H](O)[C@H](O)[C@H]3O)[C@@H]21 | inactive | inactive | – |
| C=C[C@H]1[C@H](O[C@@H]2O[C@H](CO)[C@@H](O)[C@H](O)[C@H]2O)OC=C2C(=O)N3Cc4c([nH]c5ccccc5c4=O)[C@@H]3C[C@H]21 | inactive | inactive | – |
| OC[C@@]1(O)CO[C@H](OC[C@H]2O[C@@H](OCCc3ccccc3)[C@H](O)[C@@H](O)[C@@H]2O)[C@@H]1O | inactive | inactive | – |
| CC(=O)N[C@H](Cc1c[nH]c2ccccc12)C(=O)OCc1cc(C(F)(F)F)cc(C(F)(F)F)c1 | inactive | inactive | – |
